# In paper PMC4336329 (PLoS ONE, 2015):
# The whole screen tested about 310,000 compounds, of which about 14,000 (4.5%) showed an effect of 50% or more. Effects have a minus sign here. The list comes from a sample in which strong results are over-represented; it also holds similar structures and randomly drawn compounds.
# Target: human ether-à-go-go-related gene (hERG) potassium channel (human, UniProt Q12809)
# Assay: primary screen, population patch clamp on CHO cells stably expressing hERG; higher = less effect of the substance
# 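Also: peak tail current of the secondary pulse compared with the same well before compound.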
# human ether-à-go-go-related gene (hERG) potassium channel, sequence (Q12809 whole entry, looked up): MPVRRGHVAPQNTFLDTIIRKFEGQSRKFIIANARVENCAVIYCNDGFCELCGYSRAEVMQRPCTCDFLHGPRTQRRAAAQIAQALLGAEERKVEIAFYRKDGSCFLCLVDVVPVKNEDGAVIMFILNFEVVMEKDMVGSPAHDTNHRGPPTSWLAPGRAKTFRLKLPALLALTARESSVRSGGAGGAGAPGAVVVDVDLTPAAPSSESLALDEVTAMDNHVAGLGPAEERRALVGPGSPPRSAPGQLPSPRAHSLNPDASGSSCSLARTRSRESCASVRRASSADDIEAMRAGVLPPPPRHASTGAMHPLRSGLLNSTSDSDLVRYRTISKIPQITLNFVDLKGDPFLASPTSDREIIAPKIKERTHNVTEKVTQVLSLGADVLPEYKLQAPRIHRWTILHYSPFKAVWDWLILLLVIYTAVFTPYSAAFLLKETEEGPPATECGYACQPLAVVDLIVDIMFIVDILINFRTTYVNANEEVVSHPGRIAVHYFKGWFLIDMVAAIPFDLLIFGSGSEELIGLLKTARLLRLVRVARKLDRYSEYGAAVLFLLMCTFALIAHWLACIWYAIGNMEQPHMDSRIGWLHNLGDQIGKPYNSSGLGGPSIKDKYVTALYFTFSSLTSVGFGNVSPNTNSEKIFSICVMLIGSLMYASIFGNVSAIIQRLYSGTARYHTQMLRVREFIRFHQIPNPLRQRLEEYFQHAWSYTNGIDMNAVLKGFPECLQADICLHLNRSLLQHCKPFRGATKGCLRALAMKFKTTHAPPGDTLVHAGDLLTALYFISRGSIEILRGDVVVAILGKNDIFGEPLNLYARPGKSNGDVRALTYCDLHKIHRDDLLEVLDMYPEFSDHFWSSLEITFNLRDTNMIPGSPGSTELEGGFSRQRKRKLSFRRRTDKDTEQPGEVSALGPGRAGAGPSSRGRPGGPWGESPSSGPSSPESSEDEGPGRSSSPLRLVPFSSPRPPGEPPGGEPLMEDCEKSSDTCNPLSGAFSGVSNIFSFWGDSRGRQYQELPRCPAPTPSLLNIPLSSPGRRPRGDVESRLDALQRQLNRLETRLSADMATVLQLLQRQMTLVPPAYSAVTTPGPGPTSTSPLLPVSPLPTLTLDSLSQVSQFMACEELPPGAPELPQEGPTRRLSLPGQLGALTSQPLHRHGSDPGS
row,Compound,"hERG current change (%, negative = inhibition) at 10uM"
1,Cc1cccc(NC(=O)CN2C(=O)CSC2=O)c1,14.5%
2,CCCn1c(N)c(C(=O)CSc2n[nH]c(-c3ccc(C)cc3)n2)c(=O)[nH]c1=O,22.2%
3,Cc1ccc(-n2cc(CN3CCN(Cc4nccn4C)CC3)c(-c3cccc(C)c3)n2)cc1,-62.7%
4,O=C(N1CCN(c2ccc(F)cc2)CC1)C12CC3CC(CC(C3)C1)C2,5.05%
5,CCc1cccc(C)c1NC(=O)CSc1nc2ccc(N3C(=O)c4ccccc4C3=O)cc2s1,4.44%
6,Clc1ccc(OCCCn2cncn2)cc1Cl,-12.2%
7,Cc1cc(=O)[nH]c(Nc2cccc(Br)c2)n1,12.4%
8,Cc1cc(C(F)(F)F)nc(SCC(=O)NC2CCCCC2)n1,-10%
9,Cc1ccc(OCCn2c(C)nc3ccccc32)cc1,3.94%
10,CC(=NCc1ccco1)c1c(C)[nH]n(-c2nc3ccccc3s2)c1=O,3.78%
11,O=C(O)CSc1c2c(nc3cc(C(=O)NCCN4CCOCC4)ccc13)CCC2,-6.18%
12,CC(=O)NCCOC(=O)c1nn(Cc2ccccc2)c(=O)c2ccccc12,-22.4%
13,Cc1cc(C)c(OCCN2CCCC2)c(Cl)c1,-42.1%
14,Cc1ccc(NS(=O)(=O)c2cccc(C(=O)NCC3CCCO3)c2)cc1 (stereo not drawn),-10%
15,Cc1ccc(C)c(NC(=O)COc2cccc3c2CCN(Cc2ccccc2)C3=O)c1,-10.1%
16,O=C(c1ccc(Cl)cc1)c1ccc(OCC(O)CN2CCOCC2)cc1 (stereo not drawn),-19.7%
17,Cc1cc(-c2ccccc2)nc(N/N=C/c2ccco2)n1,-0.804%
18,COC(=O)c1cc(NC(=O)c2cccc(F)c2)cc(C(=O)OC)c1,5.98%
19,O=C(CN1C(=O)CSc2ccc(S(=O)(=O)N3CCOCC3)cc21)NCCCN1CCc2ccccc2C1,-66.3%

row,Compound,"hERG current change (%, negative = inhibition) at 10uM"
1,Cc1cccc(OCC(=O)Nc2cccc(-c3nnc(-c4ccccc4)o3)c2)c1C,-4.37%
2,O=C(CSc1ccc(Cl)cc1)N1CCCC1,16.6%
3,Cc1cc(C)cc(-n2ccnc2SCC(=O)Nc2ccc3c(c2)OCCO3)c1,-14.2%
4,COc1cccc2c3c(c(C)nc12)CC(C)O3 (stereo not drawn),-21.9%
5,Cc1cccc(OCc2n(CC(=O)OC3CC(C)CCC3C(C)C)c3ccccc3[n+]2C)c1.[Cl-] (stereo not drawn),-75%
6,O=C(N/N=C/c1ccc(COc2ccc(Br)cc2)o1)c1ccco1,2.73%
7,Cc1ccc(NC(=O)CSC(N)=O)cc1Cl,7.5%
8,COc1ccc(NCc2nn(CC(=O)c3ccc(Br)cc3)c3[n+]2CCCCC3)cc1.[Br-],10.1%
9,O=C(CCCSc1nc2ccccc2[nH]1)Nc1ccccc1,7.05%
10,O=C(O)C12C3CCCC1C32c1ccccc1 (stereo not drawn),21.7%
11,O=C(C[n+]1cccc(O)c1)NCc1ccc(Cl)cc1.[Cl-],24.2%
12,CCOC(=O)C1CCN(C(=O)CSc2ccc(Cl)cc2)CC1,-32.5%
13,N=c1c(S(=O)(=O)c2ccc(Cl)cc2)cc2c(=O)n3ccccc3nc2n1CCc1ccccc1,4.68%
14,O=C(c1cc([N+](=O)[O-])cc([N+](=O)[O-])c1)N1CCN(Cc2ccc3c(c2)OCO3)CC1,-58.2%
15,COc1ccc([N+](=O)[O-])cc1NC(=O)c1cncc(Br)c1,-12.2%
16,O=C(c1ccc(NS(=O)(=O)c2ccccc2)cc1)N1CCCC1,-8.95%
17,O=C(CSc1nc2c(sc3ccccc32)c(=O)n1CCO)NCc1ccco1,-18.2%
18,O=C(CSc1nc2ccccc2[nH]1)N1CCN(c2ccc(F)cc2)CC1,-55.6%
19,CC(C)(C)c1ccc(-c2c(C#N)c(N)nc3c2CCCC3)s1,-0.863%

row,Compound,"hERG current change (%, negative = inhibition) at 10uM"
1,Cn1c(=O)c2c(nc(NCc3ccc4c(c3)OCO4)n2C)n(C)c1=O,-13.1%
2,COc1ccc(OC)c(NC(=O)COC(=O)c2ccc(OC)c(S(=O)(=O)N3CCCC3)c2)c1,16.9%
3,CCOP(=O)(OCC)C(NC(=O)c1cccs1)c1ccccc1 (stereo not drawn),23.5%
4,O=C(c1ccncc1)N1CCN(CCc2ccccc2)CC1,-50.8%
5,N#Cc1ccccc1OCC(=O)NCC1(N2CCCCC2)CCCCC1,-29.4%
6,CN(C)c1ccc(CNC(=O)CN(C)S(=O)(=O)c2ccc3c(c2)c(=O)n(C)c(=O)n3C)cc1,9.67%
7,Cc1onc(-c2c(F)cccc2Cl)c1C(=O)N1CCc2ccccc2C1,-15.7%
8,COc1ccc(C(=O)O/N=C(\N)Cc2ccc([N+](=O)[O-])cc2)c(OC)c1,-57.1%
9,CN(C)c1ccc(CN(C(=O)COc2ccc(F)cc2)C2CCS(=O)(=O)C2)cc1 (stereo not drawn),-16.6%
10,COc1ccc(/C=N/Nc2ncc(C(F)(F)F)cc2Cl)cc1OC,3%
11,CC1CC(=O)Nc2ccccc2N1S(=O)(=O)c1cccc(F)c1 (stereo not drawn),9.89%
12,Cc1cc(C(=O)N2CCCC(C(=O)c3cc(F)ccc3F)C2)c(C)o1 (stereo not drawn),-4.31%
13,O=C(c1ccc2c(c1)N(Cc1ccc(F)cc1)CCS2)N1CCC2(CC1)OCCO2,-57.1%
14,COC(=O)c1[nH]c2ccc(C)cc2c1NC(=O)C(C)N1CCN(C2CCCCC2)CC1 (stereo not drawn),-77%
15,NC(=O)c1sc2cc(C(F)(F)F)cnc2c1-c1ccccc1,15.5%
16,CN(C)CCCN(C(=O)c1ccc(S(=O)(=O)N2CCCCCC2)cc1)c1nc2ccc(Br)cc2s1.Cl,-22%
17,CCN(CC)S(=O)(=O)c1ccc(N2CCOCC2)c(NC(=O)c2ccc(F)cc2)c1,-72.3%
18,CCOCCCNC(=O)C(c1ccccc1)N(Cc1cccs1)C(=O)c1ccccc1O (stereo not drawn),14.3%
19,Cc1ccccc1-c1cc(C(=O)N/N=C/c2cccnc2)c2ccccc2n1,-3.87%
